Reference: PubChem BioAssay AID1650 (Southern Research Specialized Biocontainment Screening …, 2009)
Potency and affinity values are given separately. Unmarked numbers belong to inactive results. How the calls were made is not given here.

test: mammalian cell viability reduction – secondary assay, cytotoxicity control for West Nile virus antiviral project, dose response (AID 1650); conditions: Mammalian host cell viability, cytotoxicity counter-screen; series mostly up to 10 µM; viability: at the top concentration

Row | Structure (SMILES) | viability
1 | CCOc1c2ccoc2nc2c(OC)c(OC)ccc12 | 97.5%
2 | Nc1nonc1-n1nnc(C(=O)N/N=C/c2ccc(OCc3ccccc3)cc2)c1CNc1ccccc1 | 82.2% [at 20 µM]
3 | NS(=O)(=O)c1ccc(NC(=O)c2cc(-c3cc(Cl)ccc3O)n[nH]2)cc1 | 102%
4 | Cc1cc(C)c(NC(=O)Cn2nnc(C(=O)Nc3ccc(F)cc3F)c2N)c(C)c1 | 88.5% [at 20 µM]
5 | O=C(CCCN1C(=O)/C(=C\c2ccccc2)SC1=S)Nc1ccc(O)cc1 | 72.3% [at 20 µM]
6 | CC(C)c1ccc(-c2cc(C(=O)NN3CCN(C)CC3)c3ccccc3n2)cc1 | 77.3%
7 | CCOC(=O)c1c(CN2CCN(CCO)CC2)n(-c2ccccc2)c2cc(Br)c(O)cc12 | 83.9%
8 | COc1ccc(N=c2oc3ccc(OC)cc3cc2-c2nc3ccccc3[nH]2)cc1 | 80.5%
9 | COc1cc(C(=O)/C=C/c2cccnc2)ccc1O | 73.2%
10 | COc1ccc([C@@H]2[C@@H]3C(=O)N(C(C)(C)C)C(=O)[C@@H]3[C@]3(Cc4ccccc4)C(=O)N(c4ccc(Br)cc4)C(=O)N23)cc1 | 84.2% [at 20 µM]
11 | CN1CCN(CCCN2c3ccccc3Sc3ccc(C(F)(F)F)cc32)CC1 | 74.9%
12 | C/C(=N\Nc1nnc(-c2ccccc2)c(-c2ccccc2)n1)c1cccc([N+](=O)[O-])c1 | 82.4%
13 | O=C(NCCOc1ccccc1Cl)c1ncn[nH]1 | 96.6% [at 20 µM]
14 | CC(C)c1cc(C(=O)OCC(=O)NC(=O)NCc2ccco2)c(O)c(C(C)C)c1 | 89% [at 20 µM]
15 | Cc1ccc(/C=C2/Sc3ccc(C(=O)N4CCN(C)CC4)cc3NC2=O)cc1 | 81.2% [at 20 µM]
16 | COc1ccc2[nH]c3nc(SCc4nnc(-c5ccc(C)cc5)o4)nnc3c2c1 | 80.5%
